PINK1 expr mod: PINK1 expression modulation | PINK1 immunofluorescence, high-content cytometry, 24 h | Potency, µM (doses to about 76.6 µM), usual class: activators | 410,000 compounds, 0.2% hits | AID 624263; active = well fitted activation curve with a large enough effect; inconclusive = small, poorly fitted or top-dose-only effect; cell line not stated here; note: nearly all actives have a fitted effect of over 65% in size
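PINK1 protein level read as immunofluorescence by microplate cytometer in a fixed, stained stable cell line after 24 h exposure to five compound concentrations, with CCCP as control.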
Sfp inh: inhibitors of Bacillus subtilis Sfp phosphopantetheinyl transferase | Potency, µM, actives largely listed as inhibitors | Q9F4F7 | 310,000 compounds, 3.5% hits | Biochemical Sfp PPTase activity, qHTS;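 note: the enzyme is Sfp with the accession as filed and its product quenches rhodamine fluorescence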
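Sfp 15 nM + cpd, 15 min RT; start w/ rhodamine-CoA 5 uM, BHQ-2-YbbR 12.5 uM (final); 50 mM Hepes pH 7.6, 10 mM MgCl2, 0.01% NP-40, 0.01% BSA; read 525/598 nm at 0 and 30 min.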
VP16 counter: Gal4-VP16 reporter inhibition counter-screen; Drosophila S2 Gal4-VP16 UAS-luciferase, luminescence, 20 h; Potency, µM (highest dose often 53.6 µM), actives largely listed as inhibitors; 310,000 compounds, 3.5% hits; AID 2546;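 note: Gal4-VP16 expression switched on by copper sulfate through the metallothionein promoter; nearly all actives have a fitted effect of over 50% in size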
Epigenetic derep: derepresses silenced GFP reporter in murine cells | murine LDR cells, GFP reporter derepression, 30 h | 280,000 compounds, 0.2% hits | Potency, µM (titrated, usually from 53.9 µM), usual class: activators | AID 1865; note: nearly all actives have a fitted effect of over 60% in size
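Murine LDR cells carrying a silenced, genomically integrated CMV-driven GFP reporter were exposed to compound for 30 hours at 37 C. After PBS washes, GFP-positive cells (20–120 um objects) were counted by laser-scanning microplate cytometry.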
ClpP mod: qHTS Assay for Activators of ClpP | ATP-dependent Clp protease proteolytic subunit (Bacillus subtilis (strain 168)), P80244 | purified B. subtilis ClpP, FRET peptide cleavage, 20 min | Potency, µM (titrated, usually from 57.5 µM) | 340,000 compounds, 1.9% hits | AID 651965, 2013; active = well fitted falling curve with a large enough effect; inconclusive = small, poorly fitted or top-dose-only effect; inactive = no such curve, though single readings can be large or run the other way; note: the source files actives as falling curves though it sought activators and does not explain the sign; nearly all actives have a fitted effect of over 65% in size
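ClpP 10 microg/mL final, pH 8 Tris/KCl buffer with BSA, glycerol, Tween-20; compound pinned in; FRET-FV substrate; RT 20 min; Ex320/Em430; ΔFRET vs ADEP 5.8 microM, DMSO, no enzyme.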
RORgamma inh: ROR gamma (mouse) transcription inhibition; P51450; Drosophila S2 Gal4-RORgamma UAS-luciferase reporter, 20 h; Potency, µM (top dose mostly 53.6 µM), usual class: inhibitors; 310,000 compounds, 5.4% hits; note: nearly all actives have a fitted effect of over 60% in size
Target sequence (P51450 whole entry, looked up, the tested form may be a part): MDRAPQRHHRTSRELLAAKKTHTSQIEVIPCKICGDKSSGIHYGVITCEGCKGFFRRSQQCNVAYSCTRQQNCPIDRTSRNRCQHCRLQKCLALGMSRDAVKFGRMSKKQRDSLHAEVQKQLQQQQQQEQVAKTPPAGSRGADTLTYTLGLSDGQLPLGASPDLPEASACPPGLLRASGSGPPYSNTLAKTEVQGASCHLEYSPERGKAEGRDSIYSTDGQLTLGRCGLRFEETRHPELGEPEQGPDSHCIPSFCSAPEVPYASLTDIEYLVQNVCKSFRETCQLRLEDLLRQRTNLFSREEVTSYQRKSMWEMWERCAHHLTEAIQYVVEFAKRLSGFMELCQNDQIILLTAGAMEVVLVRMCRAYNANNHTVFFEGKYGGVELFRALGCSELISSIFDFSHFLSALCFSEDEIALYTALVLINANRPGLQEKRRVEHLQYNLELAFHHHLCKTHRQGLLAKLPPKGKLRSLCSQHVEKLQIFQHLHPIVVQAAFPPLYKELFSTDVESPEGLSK
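Luminescence from a UAS-regulated Photinus luciferase reporter in stably transfected Drosophila Schneider cells is measured; decreased signal marks ROR gamma inhibition. Fusion expression is induced by 700 uM copper sulfate for 20 hr.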
Large screens that a line does not name were inactive. This is a sample that favours compounds with a hit; in the whole collection about 8.1% have one here. Unless noted, calls come from the whole dose curve; as a rule, active = well fitted curve in the direction sought with a large enough effect; inconclusive = small, poorly fitted or top-dose-only effect, or another doubt; inactive = no such curve, though single readings can be large; an effect the other way counts as inactive or inconclusive.

CCn1c(=O)cc(OCC(=O)NCc2ccc(F)cc2Cl)c2ccccc21	none (no result: Sfp inh, VP16 counter, RORgamma inh)
Cc1sc(NC(=O)COc2ccccc2)c(C#N)c1C	Sfp inh 22.4µM (no result: ClpP mod)
CC(Oc1ccc(Cl)cc1)C(=O)NCC1CCCO1 (stereo not drawn)	none (no result: Epigenetic derep, ClpP mod)
COc1cc(OC)cc(C(=O)NNC(=O)c2ccc3ccccc3n2)c1	none (no result: Sfp inh, VP16 counter, Epigenetic derep, RORgamma inh)
Cc1c(Cl)ccc2sc(N3CCN(C(=O)CS(=O)(=O)c4ccccc4)CC3)nc12	none (no result: Sfp inh, VP16 counter, RORgamma inh)
COc1ccc(-n2ncc(C(=O)N3CCN(C4CCCCC4)CC3)c2C2CCN(C(=O)OC(C)(C)C)CC2)cc1	none (no result: Sfp inh, VP16 counter, RORgamma inh)
c1ccc(C(c2nnnn2C2CCCC2)N2CCCCCC2)nc1 (stereo not drawn)	Sfp inh 79µM, ClpP mod 22µM
O=P(Cc1ccccc1)(Cc1ccccc1)c1ccccc1	ClpP mod 32µM (no result: Sfp inh, VP16 counter, Epigenetic derep, RORgamma inh)
CNC(=O)c1[nH]cnc1C(=O)N[C@@H](C)C(=O)OC(C)(C)C	none
COc1ccc(NC(=O)CCCN2C(=O)CCn3nc(-c4cn(C)c5ccccc45)cc32)cc1	none (no result: Sfp inh, VP16 counter, RORgamma inh)
COc1ccc(NCc2ccc([N+](=O)[O-])s2)c(OC)c1	VP16 counter 11µM
COc1ccc(/C=C2/C(=O)ON=C2C)cc1Br	Sfp inh inconclusive (no result: Epigenetic derep)
c1ccc(CNc2nc(N3CCN(Cc4ccccc4)CC3)nc3ccccc23)cc1	Sfp inh 56.2µM (no result: ClpP mod)
Cc1ccc2occ(/C=N/NC(=O)c3ccc(O)cc3)c(=O)c2c1	RORgamma inh 20µM (no result: Epigenetic derep)
C=CCn1c(SCc2ccc3c(c2)OCO3)nc2scc(-c3ccco3)c2c1=O	none
COc1ccc(-c2nnc(NC(=O)c3ccc4c(c3)OCCO4)o2)cc1	VP16 counter 1.3µM, RORgamma inh 1.1µM (no result: Epigenetic derep)
O=C(CCC(=O)N1CCSc2ccccc21)NCc1ccccc1Cl	none (no result: Sfp inh, VP16 counter, RORgamma inh)
COC(=O)c1sccc1NC(=O)c1ccc(OC)cc1	none
COc1cccc(-c2c(C(=O)N/N=C/c3cccnc3)nnn2-c2nonc2N)c1	none (no result: Epigenetic derep)
CSCCOC(=O)c1[nH]c2c(c1C)C(=O)CC(c1ccco1)C2 (stereo not drawn)	Sfp inh 45µM, RORgamma inh inconclusive
CCOC(=O)c1cc(-c2ccccc2)nn1Cc1ccccc1	none (no result: Sfp inh, VP16 counter, RORgamma inh)
Cc1cccc(-c2nc3cc(NC(=O)C4CCCO4)ccc3o2)c1 (stereo not drawn)	VP16 counter inconclusive, ClpP mod inconclusive, RORgamma inh 0.28µM
COC(=O)C1=NN[C@H](C(=O)OC)[C@H]1c1ccccc1	none
CCN1CCN(C(=O)CCCCCn2c(=O)[nH]c3cc(C(=O)OC)ccc3c2=O)CC1	ClpP mod 25µM
CSc1nnc(N2C(=O)C(O)=C(C(=O)c3ccc(C)o3)C2c2ccc(C)cc2)s1 (stereo not drawn)	Sfp inh 16µM (no result: Epigenetic derep)
CC(=O)NC1CCCN(O)C(=O)/C=C(\C)CCOC(=O)C(NC(C)=O)CCCN(O)C(=O)/C=C(\C)CCOC(=O)C(NC(C)=O)CCCN(O)C(=O)/C=C(\C)CCOC1=O (stereo not drawn)	Sfp inh 56.2µM
CC1(C)CC2CC(C)(CN2C(=S)NC(=O)c2ccccc2Cl)C1 (stereo not drawn)	VP16 counter 1µM, RORgamma inh 1.3µM
Cc1cc(C)cc(N2CC(O)=C(c3nc4ccccc4c(=O)[nH]3)C2=N)c1	none (no result: ClpP mod)
CCS(=O)(=O)Nc1ccc(C2=NN(C(=O)c3ccco3)C(c3ccc(C)cc3)C2)cc1 (stereo not drawn)	VP16 counter 18µM
CN(Cc1ccccc1)C(=O)c1[nH]cnc1C(=O)NCC(=O)OCc1ccccc1	RORgamma inh 11µM (no result: Epigenetic derep)
CN1CCN(c2nc3c(S(=O)(=O)c4ccc(Br)cc4)nnn3c3ccsc23)CC1	none (no result: Sfp inh, VP16 counter, RORgamma inh)
CNC(=S)NNc1nc(C)cc(C)n1	Sfp inh 2.51µM
CCCn1c(C(C)NC(=O)c2ccccc2)n[nH]c1=S (stereo not drawn)	none
Cc1cccc(-c2nn(C(=S)Nc3ccccc3)cc2-c2ccnc3ccccc23)n1	Sfp inh inconclusive, RORgamma inh inconclusive (no result: PINK1 expr mod, Epigenetic derep, ClpP mod)
CCn1c(=O)c2cc(C(=O)Nc3cc(OC)c(OC)c(OC)c3)sc2c2ccccc21	none (no result: Sfp inh, VP16 counter, RORgamma inh)
Cc1onc(-c2ccccc2Cl)c1C(=O)O/N=C(\N)c1ccccc1	VP16 counter 6.3µM, RORgamma inh 14µM (no result: Epigenetic derep)
Cc1ccc(-n2c(N)c(-c3nc4ccccc4n3C)sc2=S)cc1	PINK1 expr mod inconclusive, VP16 counter inconclusive, Epigenetic derep inconclusive, RORgamma inh 5µM
CCOC(=O)c1ccc(NC(=O)c2noc3c2CCCC3)cc1	none (no result: Sfp inh, VP16 counter, RORgamma inh)
Cc1nn(Cc2ccccc2)c(C)c1NC(=O)CCCn1nc(C)c([N+](=O)[O-])c1C	ClpP mod 28.2µM
